Data published in PubChem BioAssay AID1861 (The Scripps Research Institute Molecular Screening Center, 2009).
Among all 290,000 compounds or so, about 3,100 (1.1%) were called active. This excerpt belongs to a sample that is enriched for actives. Unmarked numbers belong to inactive results. Cut-off read from the data, not from the text of the source: active = inhibition above about 16% (passing the limit was not always enough); inactive = the rest.

molecular target: Neuropeptides B/W receptor type 1 (Homo sapiens) (UniProt P48145); test: blockers of human neuropeptide B/W receptor 1 – cell-based, fluorescence, single concentration, primary screen (AID 1861); conditions: GPR7-expressing cells, fluorescence antagonist assay; at 4.4 µM; active compounds read high;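 note: cells stimulated with the agonist NPW; 0% = agonist with vehicle and 100% = vehicle without agonist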
Sequence (P48145 whole entry, looked up): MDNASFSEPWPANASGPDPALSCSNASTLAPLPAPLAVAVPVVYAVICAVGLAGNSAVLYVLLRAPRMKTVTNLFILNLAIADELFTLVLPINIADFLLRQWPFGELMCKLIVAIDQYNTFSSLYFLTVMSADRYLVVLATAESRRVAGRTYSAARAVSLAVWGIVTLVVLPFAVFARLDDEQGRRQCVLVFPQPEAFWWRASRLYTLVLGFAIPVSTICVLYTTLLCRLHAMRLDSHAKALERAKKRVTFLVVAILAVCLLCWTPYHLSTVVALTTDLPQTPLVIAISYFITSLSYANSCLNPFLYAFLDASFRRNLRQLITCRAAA

SMILES | inhibition
COc1ccc(C(=O)Nc2ccc(NC(=O)C(C)C)nc2)cc1 | 19.8%
Cc1ccc2nc(Nc3ccccc3)cc(C)c2c1 | -2.1%
Cc1c(CN2CCC(n3nccc3NC(=O)CCc3ccccc3)CC2)cnn1C | 0.34%
COc1ccc(C2=NN(C(=O)c3ccccc3C(=O)O)C(c3ccccc3O)C2)cc1 (centres undefined) | 1.53%
CC(=O)NCCC(=O)Nc1cc(S(=O)(=O)N2CCCCC2)ccc1Oc1cccc(C)c1 | 9.48%
CCn1c(C)cc(=O)cc1-c1ccc(Cl)cc1 | 12.6%
O=C(NCCN1CCOCC1)c1ccc(/C=C2\Sc3ccccc3N(Cc3ccc(F)cc3)C2=O)cc1 | 4.73%
CCCc1ccc(OCC(O)CN2CCN(C(=O)OCC)CC2)cc1 (centres undefined) | -0.9%
Cc1ccc(C)c(C(=O)N2CCC(n3nccc3NC(=O)C3CC3)CC2)c1 | -10.3%
COc1cccc(N2CCN(c3ccc4nnc(CCC(=O)N5CCN(C)CC5)n4n3)CC2)c1 | -14.2%
CCOc1cc2[nH]c(=S)n(Cc3ccc(C(=O)N4CCN(C)CC4)cc3)c(=O)c2cc1OCC | 2.37%
Cc1cc(C(=O)NCCc2ccc(Cl)cc2)c(C)o1 | -6.42%
Cc1cc(NC(=O)CSc2nnc(Nc3ccccc3F)s2)no1 | -3.75%
O=C(Cn1cnc2ccccc21)Nc1ccccc1-c1ccccc1 | -5.35%
CCN(CC)S(=O)(=O)c1ccc(C(=O)N2CCN(C3=NS(=O)(=O)c4ccccc43)CC2)cc1 | -4.91%
CC(NS(=O)(=O)c1ccc(Br)cc1)C(=O)NCC1CCCO1 (centres undefined) | -6%
Cc1ccc(C(=O)OCC(=O)NCc2ccc3c(c2)OCO3)s1 | -1.76%
CN1CCNC(=O)C1CC(=O)NCCC1=CCCCC1 (centres undefined) | 18.4% (active)
CCN(CC)c1ccc([N+](=O)[O-])cc1C(=O)O | -0.91%
OC(CNCC1CCCO1)Cn1c2ccc(Br)cc2c2cc(Br)ccc21 (centres undefined) | 25.7% (active)
CC(C)(C)CC(C)(C)NCC(O)COCCOc1ccc(Br)cc1 (centres undefined) | 36.9% (active)
COc1ccc2oc(=N)c(C(=O)Nc3ccc(Br)cc3)cc2c1 | -2.95%
CCOc1ncccc1C(=O)NCCc1ccc(OC)cc1 | 24.6% (active)
CC1=C/C(=N\OS(=O)(=O)c2ccccc2)C=CC1=O | -2.03%

SMILES | inhibition
CCOc1ccc2nc(N(CCN(C)C)C(=O)c3ccc4ccccc4c3)sc2c1 | 3%
COc1ccc(Cn2c(C)c(C)c(C#N)c2NC(=O)Nc2ccc(F)cc2)cc1 | -4.33%
Cc1cc(-n2nc(C)cc2C)n2nc(C)c(-c3ccccc3)c2n1 | -6.35%
COc1ccc(C2(C)NC(=O)N(CC(=O)c3ccc4c(c3)OCO4)C2=O)cc1 (centres undefined) | 0.08%
Cc1cccc(C(=O)NCCCN(C)CCCNC(=O)c2cccc(C)c2)c1 | -10.2%
CC(C)(C)NCc1cc(Br)ccc1OC1CCCC1 | 22.3% (active)
Cc1ccc(CNCc2ccc3c(c2)OCO3)c(C)c1 | -3.64%
Cc1ccc(CN2CCNC(=O)C2CC(=O)NCc2csc(C(C)C)n2)cc1 (centres undefined) | 7.42%
COc1ccc(C(=O)NC(=S)N2CCCCC2c2cccnc2)cc1OC (centres undefined) | -2.66%
COc1cccc(CNC(=O)COc2cc(O)c3c(c2)OC(C)(C)CC3=O)c1 | 1.6%
O=C(CC(O)(C(F)(F)F)C(F)(F)F)Nc1ccc(Cl)c(Cl)c1 | 28.9% (active)
Cc1ccc(C(=O)NCCN2CCOCC2)cc1C | 3.82%
COc1ccc(NC(=O)/C(Cl)=C(/Cl)S(=O)Cc2ccc(C)cc2)cn1 (centres undefined) | 57.6% (active)
O=S1(=O)CCO[C@H]2Cc3ccccc3[C@H]2N1Cc1ccccc1 | -8.66%
CS(=O)(=O)Nc1cccc(C2=NN(C(=O)c3cccc(F)c3)C(c3cccs3)C2)c1 (centres undefined) | 19.9%
COc1ccc(NC(=O)CCCC2CCCCC2)c(OC)c1 | 14.9%
CS(=O)(=O)Nc1ccc(C2=NN(S(C)(=O)=O)C(c3cccs3)C2)cc1 (centres undefined) | -8.38%
C=CCn1c(CNC(=O)c2ccco2)nnc1SCC(=O)c1ccc(OC)cc1 | -0.25%
CCOC(=O)CNC(=O)/C=C/c1c(Cl)cccc1Cl | 10.2%
OC(CNCc1ccc2c(c1)OCO2)COc1ccccc1 (centres undefined) | -0.63%
c1ccc2c(c1)CSc1sccc1C2=C1CCNCC1 | 24.5% (active)
COc1ccc(S(=O)(=O)Nc2ccc(S(=O)(=O)N3CCCCC3)cc2)cc1OC | -7.42%
O=C(Nc1ccc2c(c1)OCO2)C1CC(c2c(F)cccc2Cl)=NO1 (centres undefined) | 29% (active)
O=C(COc1ccc(Cl)cc1)NC(=S)Nc1ccccc1N1CCOCC1 | -6.56%

SMILES | inhibition
Cc1occc(=O)c1OCc1c(Cl)cccc1Cl | -7.63%
CCSc1nsc(NC(=O)Nc2cccc(C(C)=O)c2)n1 | 37.1% (active)
CCOC(=O)C1(Cc2ccccc2C(F)(F)F)CCN(C(=O)c2cc(C)n(C)n2)CC1 | -2.9%
CN(c1ccccc1)S(=O)(=O)c1ccc(NC(=O)COc2ccccc2)cc1 | 1.02%
O=C(Nc1nc2ccc([N+](=O)[O-])cc2s1)c1ccc(S(=O)(=O)N2CCCc3ccccc32)cc1 | -16.1%
O=C(NCc1ccco1)c1nc(-c2ccccc2)n(-c2ccccc2)n1 | 20.5% (active)
S=C(NCCCc1ccccc1)Nc1ccc(Br)cc1 | -16.1%
C=CCC1(CC=C)CCCN1C(=O)c1cc(COc2ccc(-n3cncn3)cc2)on1 | 29.1% (active)
O=C(CN1C(=O)/C(=C/c2ccccc2F)Sc2ccccc21)NCc1cccnc1 | 40.7% (active)
CCOC(=O)C1CSC(CC(=O)Nc2ccc(OCC)cc2)C(=O)N1 (centres undefined) | 31.6% (active)
COc1cccc(-c2cc(C(=O)N3CCN(c4ccccc4OC)CC3)no2)c1 | -15.8%
CCn1c(COc2ccccc2)nnc1SCC(=O)NCc1ccco1 | 3.08%
Clc1ccc(N/N=C/c2cccs2)nn1 | -9.79%
CCCCN(CC)C(=O)c1ccc2c(c1)OCO2 | 11.2%
CCOc1ccc(-n2c(SCC(=O)Nc3cc(C(=O)O)ccc3Cl)nc3ccccc3c2=O)cc1 | 2.21%
COc1ccccc1C(=O)N1C(CC(=O)Nc2ccccc2C)C(=O)NC2CCCCC21 (centres undefined) | -5.63%
Cc1nn(Cc2ccccc2)c(Cl)c1C(=O)OC1CCOC1=O (centres undefined) | -6.27%
O=C(CN(C(=O)CNC(=O)c1cccs1)c1cccc(F)c1)NC1CCCCC1 | 7.46%
COCCN1C(=O)C(=O)/C(=C(/O)c2ccc(S(=O)(=O)N3CCCCC3)cc2)C1c1ccc(OC)c(OC)c1 (centres undefined) | -6.88%
N#Cc1ccc(CSc2ncccn2)cc1 | 3.62%
O=C(COc1ccc([N+](=O)[O-])cc1)Nc1cccc(C(=O)Nc2ccccc2C(=O)O)c1 | -9.29%
CC(C)OC(=O)CN1C(=O)c2ccccc2C1=O | 20.4% (active)
COc1cccc(NC(=O)CN2CCN(c3nc(-c4cccc(OC)c4)cs3)CC2)c1 | -9.85%
Cn1nccc1/C=N\NC(=O)c1ccc(Cl)cc1 | -6.59%

SMILES | inhibition
CS(=O)(=O)c1ccc(-c2nnn(CC(=O)Nc3ccc4c(c3)OCCO4)n2)cc1 | 11.6%
CC(=O)Nc1ccc(OCC(O)CN2CCN(c3ccccc3Cl)CC2)cc1 (centres undefined) | 13%
COc1cc(OC)c(-n2c(C)cc(C=O)c2C)cc1Cl | -3.29%
CC(C)(C)C(=O)CN1C2=NCCN2c2ccccc21 | -10.1%
Cc1ccc(Cl)c(NC(=O)CN2CCN(C=O)CC2)c1 | 2.68%
C=CCSc1nnc(NC(=O)c2ccc(NC(C)=O)cc2)s1 | -10.1%
COc1ccc(Nc2cc(C)nc(-n3nc(C)cc3C)n2)cc1 | 20.7% (active)
COc1cccc(/C=C(/CC(=O)Nc2ccc(N3CCOCC3)cc2)c2nc3ccccc3s2)c1 | -6.54%
CC(=O)N1c2ccc(S(=O)(=O)N3CCC(C(=O)NCc4ccc(F)cc4)CC3)cc2CC1C (centres undefined) | -4.2%
Cc1ccc(NC(=S)N(Cc2ccco2)C(C)c2cccs2)cc1 (centres undefined) | -21.7%
CC1CCN(S(=O)(=O)c2ccc(S(=O)(=O)NCc3cccnc3)cc2)CC1 | -1.72%
CCCC(=O)Nc1nc2ccc(NC(=O)c3c(F)c(F)c(OC)c(F)c3F)cc2s1 | 36.2% (active)
CSc1nc2ccc(S(=O)(=O)N3CCc4ccccc43)cc2s1 | -0.77%
CCCNC(=O)C(=O)Nc1cc2c3c(c1)CCC(=O)N3CCC2 | -11.2%
COc1ccc(C(C(=O)NC2CCCCC2)N(C(=O)Cc2c[nH]c3ccccc23)c2ccccc2)cc1OC (centres undefined) | -5.99%
CC1C=CCC2C(=O)N(c3cccc(C(=O)N4CCCCCC4)c3)C(=O)C12 (centres undefined) | 3.08%
CNS(=O)(=O)c1cccc(C(=O)NCC2CCCCC2)c1 | 5.35%
Cc1cc(-c2ccccc2)n2nc(C)c(-c3ccccc3)c2n1 | -10.5%
CS(=O)(=O)N(Cc1ccc(Cl)cc1)c1ccc(C(=O)NCCSCc2ccco2)cc1 | 30.2% (active)
Cc1cccc(C2C3=C(CCCC3=O)N=C3c4ccccc4C(=O)C32)c1 (centres undefined) | -14.3%
Cn1c(=O)c([N+](=O)[O-])c(Oc2ccccc2)c2ccccc21 | 101% (active)
CCOCCCNC(=O)c1ccc(CS(=O)(=O)c2cccc(C(F)(F)F)c2)o1 | 6.51%
